HCMV antiviral – inhibitors of human cytomegalovirus; HFF cells, HCMV-luciferase reporter, 72 h; active compounds read low; activity change, negative = inhibition, % at 57.5 µM; actives 4.5% (n = 410,000); AID 1259415; in the data active means activity change below about -60%; inconclusive means no clear call, values can overlap the other calls; inactive means above about -39%
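Luciferase read-out from HCMV-luciferase-infected HFFs (MOI 1 PFU/cell) 72 h post infection at 37C; compounds added after 16 h cell attachment; activity normalized between buffer-only basal and Salinomycin (10uM) inhibitor controls.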
Sm TGR block – S. mansoni TGR enzyme inhibition. Potency, µM (highest dose often 114 µM), inactives show at the top dose activity change, negative = inhibition, hits mostly inhibitors. actives 3% (n = 360,000). AID 485364. purified TGR, DTNB reduction, TNB absorbance 405 nm. Q962Y6; further: potency means the concentration at half of the fitted maximal effect; nearly all actives have a fitted effect of over 60% in size
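TGR 20 nM + NADPH 100 uM (dispensed conc.), cpd preinc 15 min RT; start with NADPH (500 uM addition) then DTNB (15 mM addition). Kinetic TNB absorbance, 405 nm filter. Four-parameter Hill fit across titration.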
HCV inh – HCV inhibition | Huh7.5.1 HCVcc-Cre infection, luciferase reporter, 44 h | Potency, µM (doses to about 41.8 µM), for the others: at the top dose activity change, negative = inhibition, actives largely listed as inhibitors | actives 3.4% (n = 340,000) | AID 651820; further: potency means the concentration at half of the fitted maximal effect
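Luciferase read-out (15 sec integration) after a 15 min room-temperature substrate step quantifies HCVcc-Cre infection. Cells, 1,000 per well, had compound added 4 h post-plating, then virus at ~0.5 moi, and were cultured 44 h.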
FMDV antiviral – blocks foot and mouth disease virus; FMDV antiviral cell-based qHTS; actives 1.2% (n = 410,000); Potency, µM (top dose mostly 57.9 µM), inactives show top-dose activity change, negative = inhibition, hits mostly inhibitors; calls by dose curve; tested in HEK293T cells; further: read-out not given here; potency means the concentration at half of the fitted maximal effect; nearly all actives have a fitted effect of over 45% in size
VACV Venus inh – vaccinia inhibition (Venus reporter); Vaccinia virus Venus reporter expression, fluorescence; Potency, µM (titrated, usually from 36.5 µM), for inactives: at the top dose activity change, negative = inhibition, most hits filed as inhibitors; actives 0.46% (n = 330,000); calls by dose curve; tested in A549 cells; further: potency means the concentration at half of the fitted maximal effect; nearly all actives have a fitted effect of over 30% in size
Vaccinia mCherry – vaccinia inhibition (mCherry reporter); Vaccinia virus mCherry reporter infection, fluorescence; Potency, µM (titrated, usually from 36.5 µM), for the others: top-dose activity change, negative = inhibition, hits mostly inhibitors; actives 0.63% (n = 310,000); AID 720579; calls by dose curve; tested in A549 cells; further: potency means the concentration at half of the fitted maximal effect; nearly all actives have a fitted effect of over 35% in size
* hit, by the source's call. Hits are enriched below; roughly 9.3% of the tested compounds scored in any of these assays. Unless noted, the call rests on the fitted dose curve; in most records, active means well fitted curve in the direction sought with a large enough effect; inconclusive means small, poorly fitted or top-dose-only effect, or another doubt; inactive means no such curve, though single readings can be large; an effect the other way counts as inactive or inconclusive. On the % scale 0 is the no-effect control and ±100 the full control effect.

`COc1ccc(CCNC(=O)CSc2cccc3cccnc23)cc1OC` gave HCMV antiviral 34, Sm TGR block -2%, HCV inh 13%, FMDV antiviral -12%, VACV Venus inh -12% and Vaccinia mCherry -17%.
For O=C(Nc1ccc(Cl)cc1)Nc1ccc(N2CCCC2)c(S(=O)(=O)Nc2ccccc2Cl)c1 the results were HCMV antiviral -99*, Sm TGR block 5%, HCV inh 5.6µM*, FMDV antiviral -9%, VACV Venus inh inconclusive and Vaccinia mCherry inconclusive.
`CCOC(=O)c1ccccc1NC(=O)CN1C(=O)CC(c2ccco2)Sc2ccccc21` (stereo unspecified) gave HCMV antiviral -29, Sm TGR block -3%, FMDV antiviral 41%, VACV Venus inh -17% and Vaccinia mCherry -8%.
NS(=O)(=O)c1ccc(CCNC(=O)c2ccc(S(=O)(=O)N3CCCCC3)cc2)cc1 was read as HCMV antiviral -32, Sm TGR block 4%, HCV inh 6% and FMDV antiviral inconclusive.
For CN(C(=O)c1cccc(NC(=O)Cc2ccc([N+](=O)[O-])cc2)c1)C1CCCCC1 the results were HCMV antiviral inconclusive, HCV inh 3.2µM*, FMDV antiviral inconclusive, VACV Venus inh inconclusive and Vaccinia mCherry inconclusive.
Screening O=C(CSc1ccc(F)cc1)NCCc1ccc(Cl)cc1 returned HCMV antiviral 3, Sm TGR block -7%, HCV inh -5%, FMDV antiviral -5%, VACV Venus inh -22% and Vaccinia mCherry 1%.
For CCOc1ccccc1N1CCN(C(=O)c2c(-c3c(F)cccc3Cl)noc2C)CC1 the results were HCMV antiviral 23, HCV inh inconclusive, FMDV antiviral inconclusive, VACV Venus inh -18% and Vaccinia mCherry -2%.
For O=C(N/N=C/c1sc(N2CCOCC2)nc1-c1ccccc1)c1ccccc1O the results were HCMV antiviral -20, Sm TGR block -10%, HCV inh inconclusive, FMDV antiviral -2%, VACV Venus inh inconclusive and Vaccinia mCherry inconclusive.
`C(=C\c1ccccc1)/C=N/N1CCN(c2ccccn2)CC1` gave HCMV antiviral 78, Sm TGR block -7%, HCV inh 7%, FMDV antiviral 28% and VACV Venus inh inconclusive.
`Cc1cc(C)cc(NC(=O)N2CCCN(Cc3c(F)cccc3Cl)CC2)c1` gave HCMV antiviral -17, Sm TGR block -15%, HCV inh -25%, FMDV antiviral -15%, VACV Venus inh -2% and Vaccinia mCherry -30%.
For C/C(=N\NC(=O)C1COc2ccccc2O1)c1ccc(C)o1 (stereo unspecified) the results were HCMV antiviral 7, Sm TGR block -20%, HCV inh 3%, FMDV antiviral 11%, VACV Venus inh -15% and Vaccinia mCherry -16%.
COc1cc(/C=C(\C#N)C(=O)c2ccc(O)c(O)c2)cc(I)c1O was read as HCMV antiviral 11, Sm TGR block inconclusive, HCV inh 4%, FMDV antiviral -22%, VACV Venus inh 58% and Vaccinia mCherry -14%.
Screening C=CCn1c(C)cc(-c2csc(NC)n2)c1C returned HCMV antiviral inconclusive, Sm TGR block -12%, HCV inh inconclusive, FMDV antiviral 4%, VACV Venus inh 23% and Vaccinia mCherry 8%.
Screening Cc1cc(C(=O)Nc2cccc(C)c2C)c2ccccc2n1 returned HCMV antiviral inconclusive, Sm TGR block 6%, HCV inh -5% and FMDV antiviral -10%.
O=C(Nc1ccc2c(c1)OCCO2)c1coc2ccccc2c1=O was read as HCMV antiviral -36, Sm TGR block -1%, HCV inh 13%, FMDV antiviral 7.9µM*, VACV Venus inh -25% and Vaccinia mCherry inconclusive.
`CCC(C)(C)n1nnnc1C(c1ccc(O)c(OC)c1)N1CCN(c2nc3ccccc3s2)CC1` (stereo unspecified) gave HCMV antiviral 8, Sm TGR block 0.71µM*, HCV inh 7%, FMDV antiviral 0% and VACV Venus inh -22%.
`COc1ccc(-c2nc3ccccc3[nH]2)cc1` gave HCMV antiviral 124, Sm TGR block -6%, HCV inh -23%, VACV Venus inh -18% and Vaccinia mCherry inactive.
For COCCNC(=S)N(CCc1c(C)[nH]c2ccc(Cl)cc12)Cc1cccs1 the results were HCMV antiviral -21, Sm TGR block 11%, HCV inh 7.1µM*, FMDV antiviral -28%, VACV Venus inh inconclusive and Vaccinia mCherry inconclusive.
Screening CC1CC(C)CN(S(=O)(=O)c2ccc(C(=O)N3CCN(c4ccccc4)CC3)cc2)C1 (stereo unspecified) returned HCMV antiviral -25, Sm TGR block -28%, HCV inh 10µM*, VACV Venus inh 0% and Vaccinia mCherry -14%.
`Cc1cc2nc(CCl)cc(=O)n2[nH]1` gave HCMV antiviral -33, Sm TGR block inconclusive, HCV inh inconclusive, FMDV antiviral 0%, VACV Venus inh 4% and Vaccinia mCherry -8%.
Cc1ccc(O)c(C(=O)C=Cc2ccccc2)c1 was read as HCMV antiviral 8, HCV inh inconclusive, FMDV antiviral 35µM*, VACV Venus inh -6% and Vaccinia mCherry -3%.
CCCCC(NC(=O)COc1cc2c(c3oc(=O)cc(C)c13)CCC(C)(C)O2)C(=O)O (stereo unspecified) was read as HCMV antiviral -32, Sm TGR block -5%, HCV inh 24%, FMDV antiviral -6%, VACV Venus inh -17% and Vaccinia mCherry -16%.
For COc1cccc(C=NNC(=O)CCCC(=O)NN=Cc2cccc(OC)c2)c1 the results were HCMV antiviral 27, HCV inh -27%, FMDV antiviral -12%, VACV Venus inh -10% and Vaccinia mCherry -13%.
For COc1ccc(C=C2C=C(C(C)(C)C)C(=O)C(C(C)(C)C)=C2)cc1OC the results were HCMV antiviral -99*, Sm TGR block 4.5µM*, HCV inh inconclusive, FMDV antiviral 22µM*, VACV Venus inh -23% and Vaccinia mCherry -14%.
`CN(C)S(=O)(=O)c1cccc(NC(=O)CSc2cccc3cccnc23)c1` gave HCMV antiviral -101*, Sm TGR block 3%, HCV inh inconclusive, FMDV antiviral 59%, VACV Venus inh inconclusive and Vaccinia mCherry inconclusive.
`COc1ccccc1-c1cc(C(F)(F)F)nc(S(=O)(=O)CCCC(=O)NCc2ccc(F)cc2)n1` gave HCMV antiviral -99*, Sm TGR block inconclusive, HCV inh inconclusive, FMDV antiviral 14µM*, VACV Venus inh -16% and Vaccinia mCherry inconclusive.
`CC1(C(=O)Nc2cccc(-n3cnnn3)c2)Cc2ccccc2C(=O)O1` (stereo unspecified) gave HCMV antiviral -22, HCV inh -2%, FMDV antiviral -13%, VACV Venus inh -18% and Vaccinia mCherry inactive.

High-throughput results: PubChem BioAssay, National Center for Advancing Translational Sciences (NCATS)
